Data on 24 molecules can be found in PubChem BioAssay AID588832 (Broad Institute, 2011).

Screen size: about 8,000 compounds; fewer than 10 were called active. The rule behind the calls is not given here. These entries were drawn from the full list.

The assay concerns hedgehog, isoform A (Drosophila melanogaster). As to the kind of experiment: Hh protein inhibition, biochemical readout – plate reader, single concentration, primary screen (AID 588832).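 Note: 0% = neutral control wells and 100% = positive control wells.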 The following applies: Biochemical plate reader assay, at 30.3 µM, stronger effect = higher value.
In general, inhibition refers to the change of the read-out against control, counted positive when it falls. As to `Cc1cccc(N2CCN(C(=O)CCC(=O)N3CC(C)Oc4ccc(C)cc43)CC2C)c1` (centres undefined), the inhibition was 5.06% (inactive).

On to `CC(=O)c1ccc(NC(=O)C2CCCN2S(=O)(=O)c2ccc(C)cc2)cc1` (centres undefined), for which the inhibition was 15.4% (inactive).

On to `CC1CC(=O)c2c(cc3c(-c4c(O)cc(O)c5c(O)c6c(cc45)OC(C)CC6=O)c(O)cc(O)c3c2O)O1` (centres undefined), for which the inhibition was 6.56% (inactive).

Turning to `Cc1ccc(-c2nc(CS(=O)CC(=O)NCCCN3CC(C)CC(C)C3)c(C)o2)cc1` (centres undefined), the inhibition was 3.85% (inactive).

Regarding `Cn1c(Cn2c(=O)sc3ccccc32)nnc1SCC(=O)Nc1cccc(Cl)c1`, the inhibition was 11.1% (inactive).

For `Cn1c(=O)cc(N2CCc3ccccc32)[nH]c1=O`, the inhibition was 1.79% (inactive).

For `Cc1ccc(C)c(N2CCN(C(=O)c3cc(S(=O)(=O)N4CCOCC4)cn3C)CC2)c1`, the inhibition was 8.45% (inactive).

Turning to `Cc1cc(C)n2c(SCC(=O)Nc3ccccc3)nnc2n1`, the inhibition was -12.9% (inactive).

With `CCOc1ccc(-n2c(SCC(=O)N3CCc4ccccc43)nnc2-c2c[nH]c3ccccc23)cc1`, the inhibition was 13.3% (inactive).

Regarding `CC1CCN(Cc2ccc(NC(=O)C3CCN(c4nnc(-n5cccc5)s4)CC3)cc2)CC1`, the inhibition is 1.99% (inactive).

For `C[C@@H]1Cc2c(O)c(O)cc(O)c2C(=O)O1`, the inhibition was 4.89% (inactive).

Turning to `Cc1ccccc1C(=O)Nc1nnc(S(=O)(=O)N2CCCCC2)s1`, the inhibition is 3.67% (inactive).

`Cc1c(C)c2c(OCC(=O)N[C@@H](Cc3ccccc3)C(=O)O)cc3c(c2oc1=O)CCC(C)(C)O3`: the inhibition was -1.79% (inactive).

`CCc1nn(CC(=O)N2CCN(C)CC2)c(=O)c2cccn12`: the inhibition was 5.06% (inactive).

Take `Cc1cc(Nc2cccc(F)c2)n2nc(C)nc2n1`: the inhibition was -2.57% (inactive).

Turning to `CCOc1ccc(NC(=O)CS(=O)(=O)c2cn(C)c3ccccc23)cc1`, the inhibition was 7.96% (inactive).

Take `O=C(c1cnn(-c2ccccc2)c1-n1cccc1)N1CCN(C2CCCCC2)CC1`: the inhibition was 9.55% (inactive).

As to `COc1c2c(c(C)c3c1C(=O)OC3)O[C@@]1(C)CC[C@@]3(O)C(C)(C)OC(=O)CC[C@]3(C)[C@H]1C2`, the inhibition was -1.82% (inactive).

As to `Clc1ccccc1C1CC(c2ccccc2)Nc2ncnn21` (centres undefined), the inhibition was 8.33% (inactive).

`CCN(Cc1ccccc1)S(=O)(=O)c1cc(C(=O)OC)n(C)c1`: the inhibition is 6.72% (inactive).

In the case of `CCc1cccc(NC2c3ccccc3C(=O)N2c2ccc(C)cn2)c1` (centres undefined), the inhibition was 5.06% (inactive).

On to `Cc1cc(C)cc(N2CC(c3nc4ccccc4n3C)CC2=O)c1` (centres undefined), for which the inhibition was 5.06% (inactive).

Turning to `O=C(NCc1cn2ccsc2n1)c1c(F)cccc1Cl`, the inhibition is 5.46% (inactive).

Consider `CC1CCCN(S(=O)(=O)c2ccc3c(c2)C(C)(C)C(=O)N3C)C1` (centres undefined), for which the inhibition is 20% (inactive).
